# Unmarked numbers belong to inactive results.
# Assays:
# Assay in all cases: log2 ratio of Biotin-Ahx-Ub-VS probe labelling (fragment/DMSO); higher = less target engagement (more negative = stronger competition), active = hit call of the paper (q ≤ 0.05, log2 ratio ≤ -1)
# Conditions in all cases: compound concentration: 200 uM; treatment time: 3 h
# [1] = target: T1, OTUD6B (UniProt Q8N6M0)
# T1 sequence (whole entry): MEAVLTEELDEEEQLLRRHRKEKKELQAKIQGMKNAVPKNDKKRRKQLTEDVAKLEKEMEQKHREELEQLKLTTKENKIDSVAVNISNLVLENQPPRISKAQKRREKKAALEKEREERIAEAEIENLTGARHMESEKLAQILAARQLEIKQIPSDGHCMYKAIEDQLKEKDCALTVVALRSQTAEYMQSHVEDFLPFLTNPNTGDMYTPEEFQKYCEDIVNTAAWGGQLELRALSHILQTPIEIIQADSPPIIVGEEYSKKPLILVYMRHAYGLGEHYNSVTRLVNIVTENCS
# How it was run: (§1)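 Fragment (200 µM) or vehicle was incubated for 3 h with triplicate HEK293T lysate samples of 495 µg, which were then treated with Biotin-Ahx-Ub-VS at 0.5 µM final for 1 h. Labelled DUBs were enriched on NeutrAvidin, digested with LysC and trypsin, and analysed by diaPASEF LC-MS/MS. Values are average log2 fragment/vehicle ratios from an unpaired t-test on global-median-normalised Spectronaut label-free quantities, using proteins with ≥2 unique peptides.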
# [2] = target: T2, OTUD7B (UniProt Q6GQQ9)
# T2 sequence (whole entry): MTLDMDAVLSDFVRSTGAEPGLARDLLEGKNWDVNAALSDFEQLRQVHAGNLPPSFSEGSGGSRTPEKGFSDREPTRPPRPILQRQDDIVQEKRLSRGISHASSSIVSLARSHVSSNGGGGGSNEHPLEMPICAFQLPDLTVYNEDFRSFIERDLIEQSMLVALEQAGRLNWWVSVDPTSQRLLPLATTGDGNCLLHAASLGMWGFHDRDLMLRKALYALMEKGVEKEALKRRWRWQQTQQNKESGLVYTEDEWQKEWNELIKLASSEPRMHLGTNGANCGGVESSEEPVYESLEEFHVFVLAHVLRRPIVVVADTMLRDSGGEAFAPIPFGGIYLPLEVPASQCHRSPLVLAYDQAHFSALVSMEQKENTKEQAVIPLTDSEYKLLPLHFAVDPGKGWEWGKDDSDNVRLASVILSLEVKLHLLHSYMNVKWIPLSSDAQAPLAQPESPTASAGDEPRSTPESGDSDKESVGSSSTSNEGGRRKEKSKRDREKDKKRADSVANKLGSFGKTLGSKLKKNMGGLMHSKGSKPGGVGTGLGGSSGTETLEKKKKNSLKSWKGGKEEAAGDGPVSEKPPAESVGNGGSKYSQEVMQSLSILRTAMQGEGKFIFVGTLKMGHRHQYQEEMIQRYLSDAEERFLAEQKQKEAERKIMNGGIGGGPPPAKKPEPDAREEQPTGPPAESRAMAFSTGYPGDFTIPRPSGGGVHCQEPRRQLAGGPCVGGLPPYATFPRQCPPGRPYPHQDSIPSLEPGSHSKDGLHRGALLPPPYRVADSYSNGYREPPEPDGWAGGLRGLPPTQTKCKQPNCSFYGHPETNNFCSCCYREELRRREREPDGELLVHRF
# How it was run: as §1
# [3] = target: PRPF8 (UniProt Q6P2Q9)
# How it was run: as §1
# [4] = target: T3, PSMD7 (UniProt P51665)
# T3 sequence (whole entry): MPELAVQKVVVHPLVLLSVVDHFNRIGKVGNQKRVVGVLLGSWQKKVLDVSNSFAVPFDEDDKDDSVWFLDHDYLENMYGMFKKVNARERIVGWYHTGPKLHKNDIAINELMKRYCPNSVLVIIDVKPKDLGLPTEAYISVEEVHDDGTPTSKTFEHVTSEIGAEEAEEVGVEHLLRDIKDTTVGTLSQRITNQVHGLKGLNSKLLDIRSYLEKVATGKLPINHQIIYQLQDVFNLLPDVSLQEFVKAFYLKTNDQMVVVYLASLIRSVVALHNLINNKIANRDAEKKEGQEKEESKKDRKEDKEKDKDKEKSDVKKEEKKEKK
# How it was run: as §1
# [5] = target: UCHL1 (UniProt P09936)
# How it was run: as §1
# [6] = target: T4, UCHL3 (UniProt P15374)
# T4 sequence (whole entry): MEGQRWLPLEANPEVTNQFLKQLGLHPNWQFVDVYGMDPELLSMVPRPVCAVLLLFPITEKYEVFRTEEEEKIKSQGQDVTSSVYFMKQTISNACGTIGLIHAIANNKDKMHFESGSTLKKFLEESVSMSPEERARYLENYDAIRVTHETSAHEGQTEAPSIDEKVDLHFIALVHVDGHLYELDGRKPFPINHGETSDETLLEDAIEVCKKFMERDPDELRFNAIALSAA
# How it was run: as §1
# [7] = target: T5, UCHL5 (UniProt Q9Y5K5)
# T5 sequence (whole entry): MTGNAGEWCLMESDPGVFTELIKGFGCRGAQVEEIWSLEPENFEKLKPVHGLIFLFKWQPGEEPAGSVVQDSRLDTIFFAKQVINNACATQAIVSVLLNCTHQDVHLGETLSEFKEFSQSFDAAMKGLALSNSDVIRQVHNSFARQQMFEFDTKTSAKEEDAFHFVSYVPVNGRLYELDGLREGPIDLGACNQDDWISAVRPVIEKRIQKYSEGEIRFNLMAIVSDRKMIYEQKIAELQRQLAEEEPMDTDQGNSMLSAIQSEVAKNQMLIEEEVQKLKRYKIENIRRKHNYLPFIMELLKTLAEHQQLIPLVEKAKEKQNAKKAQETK
# How it was run: as §1
# [8] = target: USP10 (UniProt Q14694)
# How it was run: as §1
# [9] = target: T6, USP15 (UniProt Q9Y4E8)
# T6 sequence (whole entry): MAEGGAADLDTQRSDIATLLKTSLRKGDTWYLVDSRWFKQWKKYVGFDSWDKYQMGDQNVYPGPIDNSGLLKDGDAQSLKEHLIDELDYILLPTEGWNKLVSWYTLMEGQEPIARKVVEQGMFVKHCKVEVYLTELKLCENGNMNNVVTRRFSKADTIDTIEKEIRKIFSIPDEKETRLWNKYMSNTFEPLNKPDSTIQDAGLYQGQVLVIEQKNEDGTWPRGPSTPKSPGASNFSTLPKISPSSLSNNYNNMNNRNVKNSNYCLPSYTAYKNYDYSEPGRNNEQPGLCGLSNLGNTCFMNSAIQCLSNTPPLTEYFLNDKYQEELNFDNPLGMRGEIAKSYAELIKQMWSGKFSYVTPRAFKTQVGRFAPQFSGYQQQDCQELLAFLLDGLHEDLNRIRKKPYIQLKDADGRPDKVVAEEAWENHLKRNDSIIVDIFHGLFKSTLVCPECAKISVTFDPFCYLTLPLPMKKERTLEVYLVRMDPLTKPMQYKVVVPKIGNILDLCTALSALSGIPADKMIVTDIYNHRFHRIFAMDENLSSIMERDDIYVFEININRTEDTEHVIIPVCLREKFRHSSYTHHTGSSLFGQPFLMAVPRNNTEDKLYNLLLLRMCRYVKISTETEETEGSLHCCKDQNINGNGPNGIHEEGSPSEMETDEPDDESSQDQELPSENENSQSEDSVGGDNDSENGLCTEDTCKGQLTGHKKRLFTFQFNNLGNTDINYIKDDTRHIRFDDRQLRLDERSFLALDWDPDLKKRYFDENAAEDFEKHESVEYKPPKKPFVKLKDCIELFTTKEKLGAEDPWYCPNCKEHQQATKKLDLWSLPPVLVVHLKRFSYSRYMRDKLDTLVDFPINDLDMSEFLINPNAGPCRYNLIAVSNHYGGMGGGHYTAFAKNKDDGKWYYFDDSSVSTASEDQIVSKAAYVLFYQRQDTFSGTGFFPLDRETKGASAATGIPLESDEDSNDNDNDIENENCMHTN
# How it was run: as §1
# [10] = target: USP16 (UniProt Q9Y5T5)
# How it was run: as §1
# USP10, sequence (Q14694 whole entry): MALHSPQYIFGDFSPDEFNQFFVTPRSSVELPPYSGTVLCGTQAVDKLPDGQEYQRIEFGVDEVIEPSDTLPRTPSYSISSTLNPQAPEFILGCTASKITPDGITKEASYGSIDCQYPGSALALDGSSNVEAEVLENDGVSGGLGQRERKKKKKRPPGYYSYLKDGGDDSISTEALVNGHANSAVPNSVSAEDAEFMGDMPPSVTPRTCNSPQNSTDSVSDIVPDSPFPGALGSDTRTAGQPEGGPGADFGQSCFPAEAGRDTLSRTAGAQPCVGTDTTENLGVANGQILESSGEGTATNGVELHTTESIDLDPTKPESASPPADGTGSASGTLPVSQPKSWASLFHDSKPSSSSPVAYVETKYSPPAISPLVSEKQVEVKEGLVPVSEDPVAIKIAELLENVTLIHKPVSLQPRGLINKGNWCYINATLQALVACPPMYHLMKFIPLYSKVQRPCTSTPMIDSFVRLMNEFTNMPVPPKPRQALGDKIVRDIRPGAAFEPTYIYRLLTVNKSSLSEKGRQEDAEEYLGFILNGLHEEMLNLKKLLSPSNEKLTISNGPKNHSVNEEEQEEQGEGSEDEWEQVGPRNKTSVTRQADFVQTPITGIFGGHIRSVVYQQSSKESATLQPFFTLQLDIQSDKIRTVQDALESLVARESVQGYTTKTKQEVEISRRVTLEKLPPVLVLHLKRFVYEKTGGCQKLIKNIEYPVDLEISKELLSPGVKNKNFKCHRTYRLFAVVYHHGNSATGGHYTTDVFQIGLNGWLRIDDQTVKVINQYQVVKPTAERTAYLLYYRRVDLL
# USP16, sequence (Q9Y5T5 whole entry, looked up): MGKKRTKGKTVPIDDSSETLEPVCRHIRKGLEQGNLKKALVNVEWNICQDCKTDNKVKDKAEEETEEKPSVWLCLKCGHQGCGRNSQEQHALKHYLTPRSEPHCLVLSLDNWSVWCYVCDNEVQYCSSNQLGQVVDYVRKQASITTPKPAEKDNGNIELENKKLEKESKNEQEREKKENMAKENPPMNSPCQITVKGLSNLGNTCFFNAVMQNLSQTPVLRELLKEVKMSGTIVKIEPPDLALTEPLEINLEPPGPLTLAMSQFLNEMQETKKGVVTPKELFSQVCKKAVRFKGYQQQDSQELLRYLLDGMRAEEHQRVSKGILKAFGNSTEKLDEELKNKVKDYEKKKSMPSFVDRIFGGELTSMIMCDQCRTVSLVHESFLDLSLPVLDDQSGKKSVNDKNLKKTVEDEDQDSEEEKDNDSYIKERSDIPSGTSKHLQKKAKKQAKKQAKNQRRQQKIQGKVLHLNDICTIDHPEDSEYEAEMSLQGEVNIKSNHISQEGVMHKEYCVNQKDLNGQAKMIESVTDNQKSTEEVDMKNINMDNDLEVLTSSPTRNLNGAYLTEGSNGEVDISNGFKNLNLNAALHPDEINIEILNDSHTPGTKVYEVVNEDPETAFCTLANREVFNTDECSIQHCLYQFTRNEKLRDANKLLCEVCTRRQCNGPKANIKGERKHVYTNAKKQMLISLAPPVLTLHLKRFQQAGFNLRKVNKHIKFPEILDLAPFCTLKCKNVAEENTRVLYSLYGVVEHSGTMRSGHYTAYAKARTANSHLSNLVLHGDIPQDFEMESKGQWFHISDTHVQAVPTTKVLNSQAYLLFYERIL
# UCHL1, sequence (P09936 whole entry, looked up): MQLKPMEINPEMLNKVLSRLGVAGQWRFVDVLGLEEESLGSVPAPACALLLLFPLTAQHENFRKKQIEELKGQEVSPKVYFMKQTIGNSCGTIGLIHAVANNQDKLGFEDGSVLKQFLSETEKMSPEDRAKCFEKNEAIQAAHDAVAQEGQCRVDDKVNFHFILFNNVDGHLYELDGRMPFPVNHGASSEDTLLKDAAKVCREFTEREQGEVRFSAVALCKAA
structure (smiles),measurement,setting,value
Cl.O=C(CCl)NCc1cc2c(nc1O)CCCC2,log2 ratio of Biotin-Ahx-Ub-VS probe labelling,[1],-0.123
same,log2 ratio of Biotin-Ahx-Ub-VS probe labelling,[2],-0.66
same,log2 ratio of Biotin-Ahx-Ub-VS probe labelling,[3],-0.141
same,log2 ratio of Biotin-Ahx-Ub-VS probe labelling,[4],-0.244
same,log2 ratio of Biotin-Ahx-Ub-VS probe labelling,[5],-1.64 (active)
same,log2 ratio of Biotin-Ahx-Ub-VS probe labelling,[6],0.175
same,log2 ratio of Biotin-Ahx-Ub-VS probe labelling,[7],-0.407
same,log2 ratio of Biotin-Ahx-Ub-VS probe labelling,[8],-0.083
same,log2 ratio of Biotin-Ahx-Ub-VS probe labelling,[9],-0.148
same,log2 ratio of Biotin-Ahx-Ub-VS probe labelling,[10],-0.389
